For 1 sequence, binding signal results are on record in article PMC7862700, “An all-to-all approach to the identification of sequence-specific readers for epigenetic DNA modifications on cytosine”.

What all share (assay): DAPPL (digital affinity profiling via proximity ligation, sequencing); 10 mM Tris-HCl pH 7.5, 50 mM NaCl, 1 mM DTT, 4% glycerol, room temperature, 30 min; GST-TFs on glutathione beads, 16-mer random dsDNA library, 0.1% formaldehyde crosslink after washing; high values mean tight binding
One experiment has as its target T1, FEV (Homo sapiens, UniProt Q99581 1-238).
T1 sequence: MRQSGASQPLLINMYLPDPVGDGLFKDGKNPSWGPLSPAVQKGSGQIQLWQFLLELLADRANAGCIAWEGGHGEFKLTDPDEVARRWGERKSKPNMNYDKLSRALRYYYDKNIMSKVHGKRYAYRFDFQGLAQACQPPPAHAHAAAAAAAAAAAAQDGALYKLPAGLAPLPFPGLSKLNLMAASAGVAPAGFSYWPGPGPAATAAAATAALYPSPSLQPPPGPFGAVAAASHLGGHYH
The note with it: protein: recombinant; tags: N-terminal GST; dsDNA, one strand shown. The gist of the method:
(§1)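 Human transcription factors fused to GST were expressed in yeast, captured on glutathione beads, given DNA barcodes and pooled with a GST-only negative control. Pools were incubated with 200 nmole of a 16-mer random double-stranded DNA library in Tris/NaCl/DTT/glycerol buffer at room temperature for 30 min. They were then washed, crosslinked with 0.1% formaldehyde, proximity-ligated (BsaI/T4 ligase, 1 h, 37 °C), PCR-amplified and sequenced on an Illumina NextSeq500. Binding signal is each 6-mer's read frequency for a factor divided by its frequency for the GST control.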

In another experiment the target is ETV5 (Homo sapiens, UniProt P41161 1-510). The note with it: protein: recombinant; tags: N-terminal GST; dsDNA, one strand shown. The gist of the method:
as §1

In the next experiment the target is HSF1 (Homo sapiens, UniProt Q00613 1-529). The note with it: protein: recombinant; tags: N-terminal GST; chain copies: 3; dsDNA, one strand shown. The method in brief:
as §1

For a further experiment, the target named is T2, SPIC (Homo sapiens, UniProt Q8N5J4 1-248).
T2 sequence: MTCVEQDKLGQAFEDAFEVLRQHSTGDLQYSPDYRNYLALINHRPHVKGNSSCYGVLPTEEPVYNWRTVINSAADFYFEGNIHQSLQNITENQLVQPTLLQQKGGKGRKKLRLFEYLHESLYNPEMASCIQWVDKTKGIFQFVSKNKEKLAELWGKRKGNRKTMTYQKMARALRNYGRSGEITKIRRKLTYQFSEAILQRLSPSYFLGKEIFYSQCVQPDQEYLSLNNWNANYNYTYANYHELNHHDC
The note with it: protein: recombinant; tags: N-terminal GST; dsDNA, one strand shown. The gist of the method: as §1

Another experiment deals with ELF4 (Homo sapiens, UniProt Q99607 1-663). As to conditions: protein: recombinant; tags: N-terminal GST; dsDNA, one strand shown. The gist of the method:
as §1

For the next experiment, the target named is T3, ELK4 (Homo sapiens, UniProt P28324-2 1-405).
T3 sequence: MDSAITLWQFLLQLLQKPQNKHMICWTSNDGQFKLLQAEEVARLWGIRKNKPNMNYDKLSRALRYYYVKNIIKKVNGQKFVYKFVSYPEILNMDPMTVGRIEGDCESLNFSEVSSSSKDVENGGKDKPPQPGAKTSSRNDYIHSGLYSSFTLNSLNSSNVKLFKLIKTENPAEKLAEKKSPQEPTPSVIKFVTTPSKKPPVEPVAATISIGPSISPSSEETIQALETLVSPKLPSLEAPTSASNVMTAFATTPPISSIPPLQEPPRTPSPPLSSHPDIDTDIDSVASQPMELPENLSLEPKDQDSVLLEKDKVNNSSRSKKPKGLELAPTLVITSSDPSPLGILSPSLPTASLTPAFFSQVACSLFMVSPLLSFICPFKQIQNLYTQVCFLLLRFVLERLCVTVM
The note with it: protein: recombinant; tags: N-terminal GST; dsDNA, one strand shown. The method in brief:
as §1

The target of a further experiment is T4, ETV2 (Homo sapiens, UniProt O00321 1-342).
T4 sequence: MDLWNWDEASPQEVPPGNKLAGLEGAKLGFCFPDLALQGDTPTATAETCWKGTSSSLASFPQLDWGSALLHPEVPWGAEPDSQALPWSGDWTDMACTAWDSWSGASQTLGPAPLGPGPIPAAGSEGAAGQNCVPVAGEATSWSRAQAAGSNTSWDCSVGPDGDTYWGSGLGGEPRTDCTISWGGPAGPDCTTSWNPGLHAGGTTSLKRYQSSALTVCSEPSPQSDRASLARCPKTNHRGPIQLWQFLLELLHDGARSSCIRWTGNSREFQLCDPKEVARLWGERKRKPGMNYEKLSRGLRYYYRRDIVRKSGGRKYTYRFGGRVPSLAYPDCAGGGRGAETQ
The note with it: protein: recombinant; tags: N-terminal GST; dsDNA, one strand shown. The method in brief: as §1

The next experiment has as its target T5, ELF3 (Homo sapiens, UniProt P78545 1-371).
T5 sequence: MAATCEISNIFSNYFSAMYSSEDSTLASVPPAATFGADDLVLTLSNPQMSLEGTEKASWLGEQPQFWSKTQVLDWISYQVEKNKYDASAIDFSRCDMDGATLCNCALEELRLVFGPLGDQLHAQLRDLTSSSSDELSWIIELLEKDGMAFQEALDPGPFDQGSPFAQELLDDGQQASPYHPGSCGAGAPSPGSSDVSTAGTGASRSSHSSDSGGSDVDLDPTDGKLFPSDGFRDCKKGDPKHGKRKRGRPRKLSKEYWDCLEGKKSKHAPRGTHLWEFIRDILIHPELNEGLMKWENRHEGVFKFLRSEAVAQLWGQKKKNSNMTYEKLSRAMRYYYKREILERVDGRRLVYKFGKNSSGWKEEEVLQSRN
The note with it: protein: recombinant; tags: N-terminal GST; dsDNA, one strand shown. The gist of the method:
as §1

In another experiment the target is CRX (Homo sapiens, UniProt O43186 1-299). The note with it: protein: recombinant; tags: N-terminal GST; dsDNA, one strand shown. The method in brief: as §1
Another experiment deals with ETV1 (Homo sapiens, UniProt P50549 1-477). The note with it: protein: recombinant; tags: N-terminal GST; dsDNA, one strand shown. The method in brief:
as §1

For a further experiment, the target named is T6, ERF (Homo sapiens, UniProt P50548 1-548).
T6 sequence: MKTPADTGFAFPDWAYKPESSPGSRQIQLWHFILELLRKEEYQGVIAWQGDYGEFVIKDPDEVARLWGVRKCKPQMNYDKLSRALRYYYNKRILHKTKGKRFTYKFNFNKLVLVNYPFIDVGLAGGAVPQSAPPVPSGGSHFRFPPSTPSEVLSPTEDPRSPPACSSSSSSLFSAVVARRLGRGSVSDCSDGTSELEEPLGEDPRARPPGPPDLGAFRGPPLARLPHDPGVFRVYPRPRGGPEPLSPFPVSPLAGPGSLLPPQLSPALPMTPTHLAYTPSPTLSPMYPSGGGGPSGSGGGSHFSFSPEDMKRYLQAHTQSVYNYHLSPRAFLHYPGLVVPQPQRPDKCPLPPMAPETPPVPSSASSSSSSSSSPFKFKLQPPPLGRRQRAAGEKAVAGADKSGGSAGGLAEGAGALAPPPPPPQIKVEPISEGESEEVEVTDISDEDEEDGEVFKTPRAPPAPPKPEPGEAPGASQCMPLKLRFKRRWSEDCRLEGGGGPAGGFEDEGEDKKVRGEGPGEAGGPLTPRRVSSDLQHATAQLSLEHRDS
As to conditions: protein: recombinant; tags: N-terminal GST; dsDNA, one strand shown. The gist of the method: as §1

For the next experiment, the target named is T7, ETV3L (Homo sapiens, UniProt Q6ZN32 1-361).
T7 sequence: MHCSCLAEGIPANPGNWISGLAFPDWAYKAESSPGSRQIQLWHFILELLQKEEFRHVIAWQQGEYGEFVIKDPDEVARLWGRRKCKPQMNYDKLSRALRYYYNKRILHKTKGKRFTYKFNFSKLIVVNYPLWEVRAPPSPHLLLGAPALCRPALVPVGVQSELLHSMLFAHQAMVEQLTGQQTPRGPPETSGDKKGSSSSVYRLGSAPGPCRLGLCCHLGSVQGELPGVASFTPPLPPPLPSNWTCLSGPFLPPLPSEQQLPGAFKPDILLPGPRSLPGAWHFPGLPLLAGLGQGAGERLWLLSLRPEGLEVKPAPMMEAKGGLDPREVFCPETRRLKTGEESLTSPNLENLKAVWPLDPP
The note with it: protein: recombinant; tags: N-terminal GST; dsDNA, one strand shown. The gist of the method:
as §1

The next experiment deals with T8, ETS2 (Homo sapiens, UniProt P15036 1-469).
T8 sequence: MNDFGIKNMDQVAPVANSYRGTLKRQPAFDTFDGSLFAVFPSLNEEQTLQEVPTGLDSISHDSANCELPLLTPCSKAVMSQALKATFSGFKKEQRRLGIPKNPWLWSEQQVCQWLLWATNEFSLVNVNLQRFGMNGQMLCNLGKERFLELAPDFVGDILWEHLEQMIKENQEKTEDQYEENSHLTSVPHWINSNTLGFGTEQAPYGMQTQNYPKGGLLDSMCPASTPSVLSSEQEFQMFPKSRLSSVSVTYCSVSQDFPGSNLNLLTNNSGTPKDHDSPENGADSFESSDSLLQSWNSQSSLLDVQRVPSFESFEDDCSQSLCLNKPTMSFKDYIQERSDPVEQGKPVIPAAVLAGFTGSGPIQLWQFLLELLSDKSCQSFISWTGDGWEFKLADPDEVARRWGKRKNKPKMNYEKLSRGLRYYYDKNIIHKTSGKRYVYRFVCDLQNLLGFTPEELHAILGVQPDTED
As to conditions: protein: recombinant; tags: N-terminal GST; dsDNA, one strand shown. The method in brief: as §1

The next experiment deals with T9, SPDEF (Homo sapiens, UniProt O95238 1-335).
T9 sequence: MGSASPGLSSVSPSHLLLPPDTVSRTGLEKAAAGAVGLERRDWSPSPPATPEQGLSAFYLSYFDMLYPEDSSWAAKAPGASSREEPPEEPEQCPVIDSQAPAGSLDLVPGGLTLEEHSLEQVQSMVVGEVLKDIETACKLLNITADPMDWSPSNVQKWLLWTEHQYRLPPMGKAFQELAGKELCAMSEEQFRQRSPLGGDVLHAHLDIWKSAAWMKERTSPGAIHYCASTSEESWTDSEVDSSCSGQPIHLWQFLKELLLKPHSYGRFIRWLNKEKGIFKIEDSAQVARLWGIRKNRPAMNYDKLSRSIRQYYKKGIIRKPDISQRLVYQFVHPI
The note with it: protein: recombinant; tags: N-terminal GST; dsDNA, one strand shown. The method in brief:
as §1

The target of another experiment is T10, ETV7 (Homo sapiens, UniProt Q9Y603 1-341).
T10 sequence: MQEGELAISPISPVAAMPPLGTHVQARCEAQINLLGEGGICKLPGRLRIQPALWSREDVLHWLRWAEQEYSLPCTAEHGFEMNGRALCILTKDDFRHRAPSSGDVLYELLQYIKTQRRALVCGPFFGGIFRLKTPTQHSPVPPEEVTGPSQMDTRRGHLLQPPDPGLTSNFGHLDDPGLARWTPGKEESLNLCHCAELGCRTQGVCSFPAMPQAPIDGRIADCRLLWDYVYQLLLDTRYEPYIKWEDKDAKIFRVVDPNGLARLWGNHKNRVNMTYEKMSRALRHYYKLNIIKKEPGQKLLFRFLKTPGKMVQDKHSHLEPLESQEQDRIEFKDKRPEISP
The note with it: protein: recombinant; tags: N-terminal GST; dsDNA, one strand shown. The gist of the method:
as §1

The next experiment deals with T11, ELF5 (Homo sapiens, UniProt Q9UKW6-2 1-255).
T11 sequence: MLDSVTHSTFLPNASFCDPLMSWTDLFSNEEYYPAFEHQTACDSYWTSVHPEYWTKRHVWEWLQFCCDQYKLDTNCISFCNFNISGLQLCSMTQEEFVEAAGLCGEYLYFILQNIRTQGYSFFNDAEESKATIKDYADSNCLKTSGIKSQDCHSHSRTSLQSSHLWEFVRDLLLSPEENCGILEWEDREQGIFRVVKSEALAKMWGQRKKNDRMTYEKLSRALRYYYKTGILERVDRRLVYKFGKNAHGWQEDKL
The note with it: protein: recombinant; tags: N-terminal GST; dsDNA, one strand shown. The gist of the method:
as §1

Another experiment concerns the target T12, ETV3 (Homo sapiens, UniProt P41162-2 1-143).
T12 sequence: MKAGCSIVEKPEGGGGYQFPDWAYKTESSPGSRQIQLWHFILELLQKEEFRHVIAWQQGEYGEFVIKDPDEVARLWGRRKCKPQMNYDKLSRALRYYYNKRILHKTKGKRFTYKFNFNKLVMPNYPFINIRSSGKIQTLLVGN
The note with it: protein: recombinant; tags: N-terminal GST; dsDNA, one strand shown. The method in brief: as §1

Another experiment addresses ETV6 (Homo sapiens, UniProt P41212 1-452). The note with it: protein: recombinant; tags: N-terminal GST; dsDNA, one strand shown. The gist of the method:
as §1

ETV1, sequence (P50549 whole entry): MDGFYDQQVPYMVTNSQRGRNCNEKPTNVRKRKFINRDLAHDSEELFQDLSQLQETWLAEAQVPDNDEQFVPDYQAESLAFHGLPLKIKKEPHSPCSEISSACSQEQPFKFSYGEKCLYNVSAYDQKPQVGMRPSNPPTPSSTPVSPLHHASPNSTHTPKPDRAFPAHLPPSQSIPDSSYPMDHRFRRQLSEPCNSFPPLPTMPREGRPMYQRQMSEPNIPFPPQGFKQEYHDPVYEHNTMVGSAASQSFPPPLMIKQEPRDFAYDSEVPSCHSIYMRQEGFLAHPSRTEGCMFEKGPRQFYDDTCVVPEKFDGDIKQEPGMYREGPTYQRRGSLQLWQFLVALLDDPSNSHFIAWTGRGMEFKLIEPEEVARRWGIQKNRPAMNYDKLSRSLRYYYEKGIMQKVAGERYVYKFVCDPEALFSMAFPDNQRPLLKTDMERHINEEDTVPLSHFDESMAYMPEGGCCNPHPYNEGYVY
ETV5, sequence (P41161 whole entry): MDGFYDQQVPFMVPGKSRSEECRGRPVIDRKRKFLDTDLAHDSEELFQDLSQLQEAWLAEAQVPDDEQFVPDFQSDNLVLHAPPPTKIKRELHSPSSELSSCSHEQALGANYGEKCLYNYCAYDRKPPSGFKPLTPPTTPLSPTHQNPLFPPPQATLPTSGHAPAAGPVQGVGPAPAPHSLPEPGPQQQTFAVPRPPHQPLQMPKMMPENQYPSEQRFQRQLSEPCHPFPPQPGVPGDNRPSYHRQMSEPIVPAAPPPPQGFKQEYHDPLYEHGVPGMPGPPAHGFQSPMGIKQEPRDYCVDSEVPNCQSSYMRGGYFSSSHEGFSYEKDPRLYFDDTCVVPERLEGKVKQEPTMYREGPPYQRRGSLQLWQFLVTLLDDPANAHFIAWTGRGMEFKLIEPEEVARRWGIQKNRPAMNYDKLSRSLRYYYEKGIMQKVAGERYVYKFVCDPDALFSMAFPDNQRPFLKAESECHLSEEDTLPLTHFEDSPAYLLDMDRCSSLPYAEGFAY
ELF4, sequence (Q99607 whole entry): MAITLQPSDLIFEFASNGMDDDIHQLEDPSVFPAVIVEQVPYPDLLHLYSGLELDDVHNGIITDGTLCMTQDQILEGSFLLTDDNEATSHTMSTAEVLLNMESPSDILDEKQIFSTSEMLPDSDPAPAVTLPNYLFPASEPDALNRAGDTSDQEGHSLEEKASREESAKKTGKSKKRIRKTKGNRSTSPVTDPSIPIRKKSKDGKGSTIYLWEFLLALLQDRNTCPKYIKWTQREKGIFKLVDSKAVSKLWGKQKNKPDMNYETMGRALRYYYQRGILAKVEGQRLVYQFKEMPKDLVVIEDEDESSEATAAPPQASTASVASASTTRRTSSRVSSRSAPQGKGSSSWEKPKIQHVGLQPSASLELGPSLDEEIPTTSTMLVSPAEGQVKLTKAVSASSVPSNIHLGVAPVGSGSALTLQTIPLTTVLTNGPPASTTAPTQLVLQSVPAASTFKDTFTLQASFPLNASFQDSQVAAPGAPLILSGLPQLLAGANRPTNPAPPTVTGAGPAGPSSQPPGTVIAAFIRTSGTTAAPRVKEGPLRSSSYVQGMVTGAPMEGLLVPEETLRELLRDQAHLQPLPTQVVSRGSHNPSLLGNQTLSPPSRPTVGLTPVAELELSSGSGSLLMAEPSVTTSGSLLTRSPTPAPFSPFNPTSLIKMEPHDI
HSF1, sequence (Q00613 whole entry): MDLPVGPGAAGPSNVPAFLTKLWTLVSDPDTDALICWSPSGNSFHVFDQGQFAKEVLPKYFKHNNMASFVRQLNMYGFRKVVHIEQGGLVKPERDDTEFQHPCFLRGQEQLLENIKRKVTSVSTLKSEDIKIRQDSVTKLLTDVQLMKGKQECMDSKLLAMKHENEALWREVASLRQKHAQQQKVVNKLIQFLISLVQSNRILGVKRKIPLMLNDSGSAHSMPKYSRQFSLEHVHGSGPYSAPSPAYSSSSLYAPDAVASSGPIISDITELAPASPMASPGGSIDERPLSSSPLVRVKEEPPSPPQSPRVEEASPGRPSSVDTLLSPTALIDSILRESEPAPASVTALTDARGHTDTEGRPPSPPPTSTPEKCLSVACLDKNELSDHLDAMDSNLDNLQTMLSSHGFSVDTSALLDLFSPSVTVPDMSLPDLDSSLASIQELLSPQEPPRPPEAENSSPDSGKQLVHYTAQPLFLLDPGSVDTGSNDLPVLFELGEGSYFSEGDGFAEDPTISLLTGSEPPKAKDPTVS
CRX, sequence (O43186 whole entry): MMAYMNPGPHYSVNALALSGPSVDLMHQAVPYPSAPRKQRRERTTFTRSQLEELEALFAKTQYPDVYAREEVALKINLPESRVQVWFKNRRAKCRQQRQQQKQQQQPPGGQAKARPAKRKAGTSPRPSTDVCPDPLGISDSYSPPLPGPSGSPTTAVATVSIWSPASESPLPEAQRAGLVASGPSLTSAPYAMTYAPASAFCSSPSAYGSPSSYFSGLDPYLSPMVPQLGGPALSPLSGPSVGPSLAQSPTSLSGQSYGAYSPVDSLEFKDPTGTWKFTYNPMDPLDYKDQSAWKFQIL
ETV6, sequence (P41212 whole entry): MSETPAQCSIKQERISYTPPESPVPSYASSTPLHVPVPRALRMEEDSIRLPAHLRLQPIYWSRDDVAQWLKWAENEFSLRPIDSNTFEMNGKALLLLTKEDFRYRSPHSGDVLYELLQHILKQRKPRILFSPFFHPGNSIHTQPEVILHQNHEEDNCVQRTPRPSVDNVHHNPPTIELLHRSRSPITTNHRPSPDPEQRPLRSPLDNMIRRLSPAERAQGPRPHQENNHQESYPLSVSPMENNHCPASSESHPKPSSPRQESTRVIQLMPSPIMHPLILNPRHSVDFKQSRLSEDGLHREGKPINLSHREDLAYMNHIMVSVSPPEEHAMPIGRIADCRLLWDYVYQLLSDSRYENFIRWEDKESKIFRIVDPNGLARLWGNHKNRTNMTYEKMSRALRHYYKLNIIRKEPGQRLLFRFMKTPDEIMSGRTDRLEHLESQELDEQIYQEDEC

Regarding TATTTG, the binding signal in the experiment with FEV was 1.39 fold enrichment (6-mer frequency, TF over GST control); with ETV5, 1.47 fold enrichment (6-mer frequency, TF over GST control); with HSF1, 1.43 fold enrichment (6-mer frequency, TF over GST control); in the experiment with SPIC, 1.25 fold enrichment (6-mer frequency, TF over GST control); with ELF4, 1.3 fold enrichment (6-mer frequency, TF over GST control); with ELK4, 1.26 fold enrichment (6-mer frequency, TF over GST control). In addition, the binding signal with ETV2 is 1.27 fold enrichment (6-mer frequency, TF over GST control); in the experiment with ELF3, 1.45 fold enrichment (6-mer frequency, TF over GST control); with CRX, 1.71 fold enrichment (6-mer frequency, TF over GST control); in the experiment with ETV1, 1.4 fold enrichment (6-mer frequency, TF over GST control); in the experiment with ERF, 1.34 fold enrichment (6-mer frequency, TF over GST control); with ETV3L, 1.47 fold enrichment (6-mer frequency, TF over GST control). For the same sequence, the binding signal is 1.41 fold enrichment (6-mer frequency, TF over GST control) with ETS2; 1.32 fold enrichment (6-mer frequency, TF over GST control) in the experiment with SPDEF; 1.52 fold enrichment (6-mer frequency, TF over GST control) with ETV7; 1.4 fold enrichment (6-mer frequency, TF over GST control) in the experiment with ELF5; 1.47 fold enrichment (6-mer frequency, TF over GST control) with ETV3; 1.45 fold enrichment (6-mer frequency, TF over GST control) with ETV6.
